# Values joined by “and” are separate entries in the source; they are usually repeats but may differ in a detail not shown here. Equal entries are not always repeated. Structures can show the parent of a compound that is named as a salt.
# What was measured:
# Test in all cases: thermal shift delta Tm vs DMSO control; higher = stronger stabilization (binding)
# Details in all cases: 12.5 µM; protein concentration 2 µM
# [1] = system: LOC_OS01G01410-cb001
# In short: (§1)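 Heating from 25°C to 95°C at 0.05°C/s, fluorescence was recorded for 19.5 μl wells of 2 μM E. coli-expressed, purified rice kinase domain in 100 mM potassium phosphate pH 7.5, 150 mM NaCl, 10% glycerol and 5 × SYPRO Orange with compound in DMSO. Boltzmann fits gave melting temperatures for this differential scanning fluorimetry assay. The shift reported is the mean of three replicates against the DMSO-only protein.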
# [2] = system: LOC_OS01G02750-cb003
# In short: as §1
# [3] = system: LOC_OS01G10900-cb004
# In short: as §1
# [4] = system: LOC_OS01G13800-cb001
# In short: as §1
# [5] = system: LOC_OS01G14860-cb001
# In short: as §1
# [6] = system: LOC_OS01G21960-cb002
# In short: as §1
# [7] = system: LOC_OS01G39600-cb002
# In short: as §1
# [8] = system: LOC_OS01G48390-cb002
# In short: as §1
# [9] = system: LOC_OS01G51400-cb002
# In short: as §1
# [10] = system: T1, LOC_OS01G52050-cb004
# T1 sequence (whole entry): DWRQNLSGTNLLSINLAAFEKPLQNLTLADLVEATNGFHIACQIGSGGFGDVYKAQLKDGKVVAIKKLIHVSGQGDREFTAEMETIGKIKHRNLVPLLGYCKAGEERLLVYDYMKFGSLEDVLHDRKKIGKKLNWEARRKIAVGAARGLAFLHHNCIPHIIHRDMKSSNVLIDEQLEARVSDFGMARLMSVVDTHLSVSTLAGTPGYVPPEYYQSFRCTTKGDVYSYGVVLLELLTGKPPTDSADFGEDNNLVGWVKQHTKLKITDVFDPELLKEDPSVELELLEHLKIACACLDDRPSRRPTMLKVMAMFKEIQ
# In short: as §1
# 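Also: purified Escherichia coli-expressed rice kinase domain construct.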
Structure (SMILES),thermal shift delta Tm [1],thermal shift delta Tm [2],thermal shift delta Tm [3],thermal shift delta Tm [4],thermal shift delta Tm [5],thermal shift delta Tm [6],thermal shift delta Tm [7],thermal shift delta Tm [8],thermal shift delta Tm [9],thermal shift delta Tm [10]
COc1cc2ncnc(Nc3ccc(O)c(Br)c3)c2cc1OC,1.47 °C,-0.02 °C,0.65 °C,-0.02 °C,0.9 °C,0.93 °C,-1.06 °C,3 °C,0.29 °C,1.31 °C
CC(C)NC(=O)C1CCC(n2c(NC(=O)c3ccc(F)cc3)nc3ccc(CN4CCC(C(C)(C)O)CC4)cc32)CC1 (stereo not given) [Belizatinib (TSR-011)],0.68 °C,3.65 °C,1.75 °C,-0.36 °C,0.58 °C,1.84 °C,2.02 °C,2.61 °C,0.56 °C,4.45 °C
Cc1nc(Nc2n[nH]c3c2CN(C(=O)N[C@H](CN(C)C)c2ccccc2)C3(C)C)c2sccc2n1,0.37 °C,2.46 °C,0.23 °C,-0.4 °C,4.22 °C,2.47 °C,0.6 °C,0.23 °C,0.28 °C,0.94 °C
CC(C)N(CCC(=O)c1ccc2ccccc2c1)Cc1ccccc1,-0.06 °C,-5.16 °C,1.63 °C,-1.25 °C,-0.01 °C,0.24 °C,-2.79 °C,0.53 °C,-0.18 °C,-7.43 °C
CO[C@@H](C)Cn1c(=O)n(C)c2cnc3ccc(-c4cncc(C(C)(C)O)c4)cc3c21,0.7 °C,1.17 °C,0.3 °C,0.76 °C,0.77 °C,0.72 °C,0.26 °C,0.5 °C,0.38 °C,1.9 °C
O=C1NC(=O)C(c2ccccc2[N+](=O)[O-])=C1Nc1ccc(O)c(Cl)c1,0.62 °C,-1.98 °C,0.16 °C,0.72 °C,0.92 °C,1.43 °C,-0.46 °C,0.67 °C,0.04 °C,-0.24 °C
CC(C)(C)c1cnc(CSc2cnc(NC(=O)C3CCNCC3)s2)o1,1.11 °C,10.9 °C,3.68 °C,0.5 °C,5.74 °C,0.34 °C,0.92 °C,6.3 °C,0.67 °C,0.49 °C
COc1ccc2c(Oc3ccc(NC(=O)c4c(C)n(CC(C)(C)O)n(-c5ccccc5)c4=O)nc3)ccnc2c1,0.36 °C,1.62 °C,0.28 °C,-0.07 °C,1.58 °C,0.62 °C,-0.29 °C,0.51 °C,0.18 °C,1.2 °C
Nc1ncnc2n[nH]c(Nc3ccc(F)cc3)c12,1.74 °C,1.17 °C,1.94 °C,-0.28 °C,0.76 °C,1.31 °C,2.02 °C,1.2 °C,0.33 °C,1.46 °C
CCNC(=O)Nc1ccc(-c2nc3c(c(N4CCOC[C@@H]4C)n2)CCN(C2COC2)C3)cc1,0.46 °C,0.52 °C,0.25 °C,0.66 °C,0.02 °C,0.43 °C,-0.29 °C,0.42 °C,-0.02 °C,0.23 °C
C=CC(=O)Nc1cccc(Sc2nc(Nc3ccc(N4CCN(C)CC4)cc3)ncc2Cl)c1,3.81 °C,1.58 °C,5.27 °C,-0.1 °C,1.89 °C,0.88 °C,6.99 °C,7.06 °C,1.43 °C,4.22 °C
CC(C)(C)Cn1c(N)nc2ccc(-c3[nH]c(C(C)(C)C)nc3-c3ccc(F)cc3)nc21,0.51 °C,-0.68 °C,0 °C,-0.49 °C,-0.02 °C,-0.11 °C,-0.5 °C,1.19 °C,-0.1 °C,-0.09 °C
Cc1ncc(CCCN(C)C)cc1Nc1ncc2c(n1)-c1ccc(C(F)(F)F)cc1NC(=S)C2,0.62 °C,1.24 °C,-0.4 °C,0.18 °C,0.59 °C,0.78 °C,-0.18 °C,1.07 °C,0.38 °C,1.48 °C
"CCCS(=O)(=O)Nc1ccc(F)c(C(=O)c2c[nH]c3ncc(-c4ccc(Cl)cc4)cc23)c1F [Vemurafenib (PLX4032, RG7204)]",3.81 °C,7.84 °C,6.74 °C,1.27 °C,4.3 °C,2.86 °C,11.7 °C,3.18 °C,1.03 °C,11.1 °C
C#Cc1cccc(Nc2ncnc3cc(OCCOC)c(OCCOC)cc23)c1 [Erlotinib],0.56 °C,0.35 °C,0.59 °C,0.04 °C,0.32 °C,0.72 °C,2.19 °C,0.85 °C,-0.14 °C,0.19 °C
Cc1ncc(CO)c(CO)c1O [Pyridoxine],-0.03 °C,0.64 °C,0.29 °C,-0.11 °C,0.24 °C,0.13 °C,-0.13 °C,0.22 °C,0.06 °C,4.05 °C
C[C@H]1CNC(=O)c2cnn3ccc(nc23)N[C@H](C)c2cc(F)ccc2O1,-0.06 °C,4.66 °C,3.91 °C,-0.18 °C,0.3 °C,1.05 °C,0.15 °C,1.46 °C,0.22 °C,4.57 °C
Cn1cc(-c2ccc3ncc(Cc4ccc5ncccc5c4)n3n2)cn1,0.75 °C,0.95 °C,6.36 °C,0.22 °C,0.23 °C,0.62 °C,0.86 °C,1.24 °C,0.47 °C,0.62 °C
O=C(NCc1ccccc1)c1csc(Nc2ccncn2)n1 [Thiazovivin],0.06 °C,1.66 °C,2.94 °C,1.01 °C,3.98 °C,2.52 °C,0.44 °C,0.4 °C,0.24 °C,2.17 °C
COc1nccc(-c2c(-c3ccc(F)cc3)ncn2C2CCC(O)CC2)n1 (stereo not given),-0.16 °C,1.24 °C,-0.06 °C,0.22 °C,-0.06 °C,0.69 °C,-0.45 °C,0.16 °C,0.24 °C,0.27 °C

Structure (SMILES),thermal shift delta Tm [1],thermal shift delta Tm [2],thermal shift delta Tm [3],thermal shift delta Tm [4],thermal shift delta Tm [5],thermal shift delta Tm [6],thermal shift delta Tm [7],thermal shift delta Tm [8],thermal shift delta Tm [9],thermal shift delta Tm [10]
C1=N/C2=N/c3ccc(OCCN4CCCC4)c(c3)COC/C=C/COCc3cccc(c3)C(=C1)N2 [Pacritinib (SB1518)],2.82 °C,2.89 °C,2.75 °C,-0.21 °C,4.13 °C,2.75 °C,4.09 °C,2.71 °C,0.34 °C,8.62 °C
NCC(=O)Nc1ccc(-n2nc(C(F)(F)F)cc2-c2ccc3c(ccc4ccccc43)c2)cc1,1.11 °C,6.14 °C,0.31 °C,-0.76 °C,-0.8 °C,0.55 °C,2.28 °C,0.79 °C,-0.21 °C,2.4 °C
COc1cc2ncnc(Nc3ccc(Oc4ccccc4)cc3C)c2cc1OC,0.68 °C,0.9 °C,0.3 °C,-0.47 °C,0.22 °C,0.26 °C,0.05 °C,0.79 °C,0.08 °C,2.07 °C
COCCOc1ccc2c(c1)ncn2-c1ccc2cccc(N3CCC(N)CC3)c2n1,0.39 °C,7.25 °C,1.08 °C,-0.56 °C,1.89 °C,3.75 °C,2.09 °C,0.21 °C,-0.08 °C,10.9 °C
COc1cc2ccc(=O)oc2cc1O [Scopoletin],-0.07 °C,0.35 °C,0.25 °C,-0.08 °C,0.39 °C,0.11 °C,-0.27 °C,-0.08 °C,0.18 °C,0.81 °C
COc1cc(Nc2ncc(F)c(Nc3ccc4c(n3)N(COP(=O)(O)O)C(=O)C(C)(C)O4)n2)cc(OC)c1OC [Fostamatinib (R788)],1.98 °C,-0.16 °C,0.33 °C,-0.55 °C,4.38 °C,3.63 °C,9.1 °C,0.22 °C,0.49 °C,6.23 °C
C=CC(=O)N1CCC[C@@H](n2nc(-c3ccc(Oc4ccccc4)cc3)c3c(N)ncnc32)C1,0.18 °C,0.65 °C,0.59 °C,0.2 °C,0 °C,0.24 °C,0.74 °C,0.52 °C,0.21 °C,0.5 °C
Cc1cc(Nc2ncnc3ccc(-c4ccc(CNCCS(C)(=O)=O)o4)cc23)ccc1Oc1ccn2ncnc2c1 [HER2-Inhibitor-1],1.34 °C,2.06 °C,3.1 °C,0.55 °C,2.31 °C,1.18 °C,3.89 °C,0.83 °C,0.03 °C,1.36 °C
N#CC1(c2ccc(NC(=O)c3cccnc3NCc3ccncc3)cc2)CCCC1 [Apatinib],1.1 °C,0.48 °C,0.27 °C,0.11 °C,0.52 °C,0.5 °C,0.01 °C,0.55 °C,0.33 °C,0.12 °C
"Cc1c(CN2CCN(C(=O)[C@H](C)O)CC2)sc2c(N3CCOCC3)nc(-c3cnc(N)nc3)nc12 [Apitolisib (GDC-0980, RG7422)]",0.32 °C,0.18 °C,0.13 °C,0.56 °C,0.1 °C,0.49 °C,0.16 °C,0.64 °C,0.53 °C,0.42 °C
CNC(=O)c1cc(Oc2ccc(NC(=O)Nc3ccc(Cl)c(C(F)(F)F)c3)cc2)ccn1 [Sorafenib Tosylate],2.14 °C,5.21 °C,1.97 °C,1.97 °C,5.9 °C,2.13 °C,2.03 °C,2.56 °C,1.31 °C,5.16 °C
Cc1ccc(NC(=O)c2cccc(C(C)(C)C#N)c2)cc1Nc1ccc2ncn(C)c(=O)c2c1,0.91 °C,0.97 °C,0.69 °C,0.2 °C,0.47 °C,0.52 °C,0.04 °C,1.13 °C,0.61 °C,0.4 °C
CNC(=O)c1cc(Oc2ccc3nc(N[C@@H]4CCCC[C@H]4O)sc3c2)ccn1,0.03 °C,2.05 °C,1.18 °C,0.41 °C,-0.2 °C,0.67 °C,-0.55 °C,0.91 °C,0.42 °C,0.41 °C
Cc1ccc(NC(=O)c2ccc(CN3CCN(C)CC3)cc2)cc1Nc1nccc(-c2cccnc2)n1 [Imatinib Mesylate (STI571)],1.08 °C,0.88 °C,1.18 °C,0.6 °C,0.15 °C,0.23 °C,0.07 °C,0.86 °C,0.08 °C,0.02 °C
Oc1ccc(Nc2nc(-c3ccc(Cl)cc3)cs2)cc1,1.11 °C,3.1 °C,0.5 °C,0.46 °C,1.41 °C,-0.09 °C,4.96 °C,1.3 °C,1.51 °C,3.09 °C
COc1cc2nccc(Oc3ccc(NC(=O)c4cn(C(C)C)c(=O)n(-c5ccc(F)cc5)c4=O)cc3F)c2cc1OC,0.17 °C,1.65 °C,-0.15 °C,0.61 °C,0.98 °C,0.2 °C,0.41 °C,0.32 °C,0.13 °C,4.45 °C
O=C(Nc1cnn2ccc(N3CCC[C@@H]3c3cc(F)ccc3F)nc12)N1CC[C@H](O)C1 [Larotrectinib (LOXO-101) sulfate],-0.1 °C,0.5 °C,0.8 °C,0.17 °C,0.39 °C,0.24 °C,-0.28 °C,1.09 °C,-0.18 °C,0.04 °C
c1nc2c(NC3CCCCC3)nc(Nc3ccc(N4CCOCC4)cc3)nc2[nH]1 [Reversine],5.03 °C,0.7 °C,0.47 °C,0.43 °C,2.02 °C,2.54 °C,5.31 °C,-0.29 °C,1.66 °C,5.54 °C
CCOc1cc(N2CCC(O)CC2)ccc1Nc1ncc2c(n1)N(C)c1ccccc1C(=O)N2C,0.48 °C,0.5 °C,0.7 °C,-0.03 °C,0.03 °C,0.41 °C,-0.54 °C,0.04 °C,0.06 °C,-0.47 °C
Cc1cnc(-c2cnc(NCCNc3ccc(C#N)cn3)nc2-c2ccc(Cl)cc2Cl)[nH]1,0.25 °C and -0.35 °C,1.32 °C and 0.93 °C,0.52 °C and -0.13 °C,0.39 °C and 0.37 °C,7.39 °C and 7.4 °C,1.7 °C and 1.69 °C,0.07 °C and 1.56 °C,0.47 °C and 0.64 °C,0.25 °C and 0.6 °C,0.73 °C and 0.53 °C

# From the supplement of paper PMC9694430
